Experimental data published in the supplement of paper PMC6522484.
± gives the standard deviation of the averaged measurements.

Assays:
DLD1 [1] = assay: cell viability (CellTiter-Glo) relative to plate median (fraction of plate median); higher = more viable cells; details: 5 µM; treatment time 24 h; reporter: 7TFP
Procedure, shortened: (§1)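 Stable lentiviral TCF/Wnt firefly luciferase reporters (7TFP or TCF4/Wnt) were present in the colorectal cancer cell lines used. These cells received library compounds at a final 5 µM for 24 h, and parallel plates were read for firefly luciferase or CellTiterGlo luminescence. Each well was normalised to the plate median, and the value reported is the mean of two independent replicates.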

HCT116 = assay: as above; details: 5 µM; treatment time 24 h; reporter: TCF4/Wnt
Procedure, shortened: as §1

SW480 [2] = assay: as above; details: 5 µM; treatment time 24 h; reporter: 7TFP
Procedure, shortened: as §1

DLD1 [3] = assay: TCF/Wnt firefly luciferase reporter signal relative to plate median (fraction of plate median); higher = higher Wnt reporter signal; details: 5 µM; treatment time 24 h; reporter: 7TFP
Procedure, shortened: as §1

SW480 [4] = assay: as above; details: 5 µM; treatment time 24 h; reporter: 7TFP
Procedure, shortened: as §1

Row | SMILES | cell viability (DLD1 [1]) | cell viability (HCT116) | cell viability (SW480 [2]) | TCF/Wnt firefly luciferase reporter signal (DLD1 [3]) | TCF/Wnt firefly luciferase reporter signal (SW480 [4])
1 | COC(=O)CCCOc1ccc(Cl)cc1Cl | 0.984 ± 0.093 | 1.02 ± 0.11 | 0.965 ± 0.05 | 1.1 ± 0.099 | 0.9 ± 0.23
2 | CNCC[C@@H](Oc1ccccc1C)c1ccccc1 | 0.949 ± 0.073 | 0.941 ± 0.043 | 0.969 ± 0.021 | 1.02 ± 0.014 | 1.08 ± 0.042
3 | CCOC(N)=O | 1.01 ± 0.021 | 1.04 ± 0.16 | 0.949 ± 0.018 | 1.035 ± 0.0071 | 0.982 ± 0.054
